Bioassay records (PubChem)
BoNT-F LC inh = inhibitors of Botulinum neurotoxin F light chain protease. Multiplex microsphere protease cleavage assay, flow cytometry. inhibition, % at 10 µM. 0.22% of 360,000 active; in the data active means inhibition above about 35%, passing the limit was not always enough; inconclusive means no clear call, values can overlap the other calls
Bead autofluor = counter-screen for toxin protease inhibitors: compound fluorescence; fluorescence intensity (concentration not given with the values); AID 624483; 3.1% of 360,000 active; compound autofluorescence counterscreen, microsphere flow cytometry; active compounds read high; in the data active means fluorescence intensity above about 16000; inconclusive means no clear call, values can overlap the other calls
PfHsp40 rescue = rescue of PfHsp40-mediated yeast toxicity; S. cerevisiae expressing PfHsp40, growth rescue, ATP luminescence; 0.68% of 340,000 active; AID 504582; growth rescue, % at 12.5 µM; in the data active means growth rescue above about 28%, passing the limit was not always enough; inconclusive means no clear call, values can overlap the other calls;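 further: yeast W303a lacking pdr1 and pdr3 grown in galactose medium; growth measured after three days at 30 °C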
Anthrax LF prot = inhibitors of Bacillus anthracis lethal factor protease | P15917 | multiplex microsphere protease cleavage assay, LF | inhibition, % at 10 µM | 0.12% of 360,000 active | AID 588501
MazEF act = activators of E. coli MazEF toxin-antitoxin RNase. FAM/BHQ RNA-DNA oligo cleavage fluorescence, 5 h. activation, % at 20 µM. 0.32% of 350,000 active; in the data active means activation above about 50%
Target sequence (P0AE70 whole entry, looked up): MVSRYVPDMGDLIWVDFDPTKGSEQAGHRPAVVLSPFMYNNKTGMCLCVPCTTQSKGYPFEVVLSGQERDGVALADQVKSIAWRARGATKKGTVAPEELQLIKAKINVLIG
BoNT A protease = BoNT A light chain protease inhibition; multiplex microsphere protease substrate cleavage, flow cytometry; inhibition, % at 10 µM; 0.17% of 360,000 active
BoNTA LC inh 1 = inhibitors of Botulinum neurotoxin A light chain protease; shares compounds with BoNT-F LC inh; multiplex microsphere protease assay, flow cytometry; inhibition, % at 10 µM; 3% of 720 active; AID 602139; in the data active means inhibition above about 32%
BoNTF LC inh 1 = blocks botulinum neurotoxin F light chain protease. shares compounds with BoNT-F LC inh. multiplex microsphere protease cleavage assay, flow cytometry. inhibition, % at 10 µM. 720 tested, under 10 active. AID 602140; call rule not given here
LF protease CP1 = inhibitors of Bacillus anthracis lethal factor protease. shares compounds with BoNT-F LC inh. multiplex microsphere protease cleavage assay, LF. inhibition, % at 10 µM. 720 tested, under 10 active. AID 602142; call rule not given here
BoNT-A LC CP2 = inhibitors of botulinum neurotoxin A light chain protease. 10% of 150 active. inhibition, % at 10 µM. multiplex microsphere protease cleavage assay, flow cytometry. shares compounds with BoNT A protease; in the data active means inhibition above about 24%
LF protease CP2 = blocks anthrax lethal factor protease. shares compounds with BoNT A protease. 7% of 150 active. inhibition, % at 10 µM. AID 602327. multiplex microsphere protease cleavage assay; in the data active means inhibition above about 25%
BoNTF LC inh 2 = BoNT/F light chain protease inhibition; AID 602336; 7% of 150 active; inhibition, % at 10 µM; multiplex microsphere protease cleavage assay, flow cytometry; shares compounds with BoNT A protease; in the data active means inhibition above about 25%
Numbers stand for hits; - = inactive; ? = inconclusive; . = not tested or not shown. Only some compounds are listed: those with a hit (about 4.3% of all), similar ones and a draw of the others. Unless noted, no stated cut-off is given here; in the data, active means inhibition above about 30%; inconclusive means no clear call, values can overlap the other calls; inactive means below that.

SMILES	BoNT-F LC inh	Bead autofluor	PfHsp40 rescue	Anthrax LF prot	MazEF act	BoNT A protease	BoNTA LC inh 1	BoNTF LC inh 1	LF protease CP1	others
COc1cccc(-c2ncc3ccccn23)c1	-	-	-	-	-	-	-	-	-
Cc1nc2ccc(C(=O)N(C)Cc3ccccc3)cn2c1N(C)C(=O)CCc1ccccc1	-	-	.	-	.	-	.	.	.
COc1ccc(C#Cc2ccc(C3=CC(=O)CC(C)(C)C3=O)cc2)cc1	-	-	.	30	-	-	.	.	.	BoNT-A LC CP2=-;LF protease CP2=-;BoNTF LC inh 2=-
Cc1[nH]c2ccc(Br)cc2c(=O)c1CN1CCCCC1	52	-	-	-	-	?	-	-	-
Cc1ccc(OCCCC(=O)Nc2ccc(S(N)(=O)=O)cc2)cc1	41	-	-	-	-	-	-	-	-
Cc1c(C(=O)N2CCOCC2)oc2c1C(=O)CC(C)(C)C2	-	-	-	-	-	-	.	.	.
O=C1c2ccccc2C(=O)N1CCn1ccnc1	41	-	-	-	-	-	-	-	-
Oc1[nH]c(N=C2N=c3ccccc3=N2)c2ccccc12	111	-	-	-	56	-	-	32	-
CCOc1ccc(S(=O)(=O)N2CCN(C(=O)CCC(=O)N3CCOCC3)CC2)cc1	-	-	-	-	-	-	.	.	.
CCOC(=O)Cc1csc(NC(=O)c2c(C)noc2C)n1	-	-	-	-	-	-	.	.	.
O=C(NC(=S)Nc1ccc2nc[nH]c2c1)c1ccccc1	-	-	-	-	-	-	.	.	.
COc1cccc(OCCNC(=O)c2cc(OC)c(OC)c(OC)c2)c1	40.0	-	-	-	-	-	-	-	-
CCOC(=O)c1cc(NC(=O)C2C3C=CC(O3)C2C(=O)O)cc(C(=O)OCC)c1 (stereo unspecified)	-	-	-	-	-	-	.	.	.
O=C(CCn1ccnc1)Nc1ccc2ccccc2c1	38	-	-	-	-	-	-	-	-
O=C(Cn1ccccc1=O)NCc1ccc(F)cc1	-	-	-	-	-	-	.	.	.
Cc1cc2ccccc2n1CCNC(=O)Cc1cccc2ccccc12	-	-	-	-	-	55	.	.	.	BoNT-A LC CP2=-;LF protease CP2=-;BoNTF LC inh 2=-
CC(=O)c1ccc(-c2ccc(C(=O)NC3CC(C)(C)NC(C)(C)C3)o2)cc1	36	?	-	-	-	-	-	-	-
O=C(Nc1nc(-c2ccc(Br)cc2)cs1)c1cccnc1	-	-	-	-	-	-	.	.	.
COc1cc(C(CC(=O)Nc2ccc(C)cn2)N2Cc3ccccc3C2=O)cc(OC)c1OC (stereo unspecified)	-	-	-	-	-	-	.	.	.
CCOC(=O)C1CCN(C(c2cc3ccc(C)c(C)c3[nH]c2=O)c2nnnn2C2CCCCC2)CC1 (stereo unspecified)	38	60118	?	-	-	33	-	-	-
O=[N+]([O-])c1ccc(Cl)c(S(=O)(=O)Nc2ccc(S(=O)(=O)N3CCOCC3)cc2)c1	-	-	-	-	-	-	.	.	.
CCOC(=O)C1CCN(C(c2cc3c(C)ccc(C)c3[nH]c2=O)c2nnnn2C2CCCCC2)CC1 (stereo unspecified)	109	38836	-	-	-	-	-	-	-
CN(CC(=O)Nc1cccc(F)c1)C(=O)c1cccnc1Sc1ccc(Cl)cc1	-	-	-	-	-	-	.	.	.
COC(=O)c1ccc(COc2ccc(-c3nn[nH]n3)cc2)cc1	47.3	-	-	-	-	48.8	-	-	-
O=C(CCC(=O)N1CCOCC1)NCCc1ccccc1	-	-	-	-	-	-	.	.	.
SMILES	BoNT-F LC inh	Bead autofluor	PfHsp40 rescue	Anthrax LF prot	MazEF act	BoNT A protease	BoNTA LC inh 1	BoNTF LC inh 1	LF protease CP1	others
Cc1ccc(C(=O)Nc2scc(-c3ccccc3)c2C(=O)O)cc1	36	-	119	-	-	-	-	-	-
O=C(Nc1ccccc1)/C(=C\c1cccs1)NC(=O)c1ccccc1	-	-	-	-	-	-	.	.	.
Cc1ccc(C)c2[nH]c(=O)c(C(c3nnnn3C3CCCC3)N3CCOCC3)cc12 (stereo unspecified)	-	25756	-	-	-	-	-	-	-
CCc1ccc(CNCCc2ccccc2F)cc1	-	-	-	-	-	-	.	.	.
O=C(Nc1ccccc1C(=O)O)c1cc(S(=O)(=O)Nc2cccc(F)c2)ccc1Cl	?	-	-	-	-	-	-	-	-
CCCCOc1ccc(C(=O)CCN2CCOCC2)cc1	-	-	-	-	-	-	-	-	-
